Laboratory results published in the supplement of paper PMC6089552.
About 300 (9.4%) of roughly 3,200 compounds showed activity. What follows is part of a selection rich in actives, with near analogues and random picks from the rest.

Tested on: A673/TR/shEF
Test: cell viability (LOESS-normalised, relative to median of negative controls) (log2 ratio); higher = more viable cells (less compound effect), active = hit call of the paper (over 3 MAD below the median)
Settings: treatment time: 72 h
Summary of the method: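 Viability of A673/TR/shEF Ewing sarcoma cells was determined by CellTiter-Glo luminescence. The cells, at 1,500 per well in 384-well plates, were grown with or without doxycycline from 24 h before compound addition to switch on EWS-FLI1 shRNA knockdown, then exposed for three days to library compounds at two or more concentrations or to DMSO controls. Signals were LOESS-corrected plate by plate, normalised to the negative-control median and log2-transformed.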

[1] = 0.25 µM, library screen: screen1, EWS-FLI1 expression: high (no doxycycline)
[2] = 0.25 µM, library screen: screen1, EWS-FLI1 expression: low (doxycycline-induced shRNA knockdown)
[3] = 2.5 µM, library screen: screen1, EWS-FLI1 expression: high (no doxycycline)
[4] = 2.5 µM, library screen: screen1, EWS-FLI1 expression: low (doxycycline-induced shRNA knockdown)
[5] = 0.25 µM, library screen: screen2, EWS-FLI1 expression: high (no doxycycline)
[6] = 0.25 µM, library screen: screen2, EWS-FLI1 expression: low (doxycycline-induced shRNA knockdown)
[7] = 2.5 µM, library screen: screen2, EWS-FLI1 expression: high (no doxycycline)
[8] = 2.5 µM, library screen: screen2, EWS-FLI1 expression: low (doxycycline-induced shRNA knockdown)
[9] = 0.103 µM, library screen: screen3, EWS-FLI1 expression: high (no doxycycline)
[10] = 0.103 µM, library screen: screen3, EWS-FLI1 expression: low (doxycycline-induced shRNA knockdown)
[11] = 0.308 µM, library screen: screen3, EWS-FLI1 expression: high (no doxycycline)
[12] = 0.308 µM, library screen: screen3, EWS-FLI1 expression: low (doxycycline-induced shRNA knockdown)
[13] = 0.926 µM, library screen: screen3, EWS-FLI1 expression: high (no doxycycline)
[14] = 0.926 µM, library screen: screen3, EWS-FLI1 expression: low (doxycycline-induced shRNA knockdown)
[15] = 2.8 µM, library screen: screen3, EWS-FLI1 expression: high (no doxycycline)
[16] = 2.8 µM, library screen: screen3, EWS-FLI1 expression: low (doxycycline-induced shRNA knockdown)
[17] = 8.3 µM, library screen: screen3, EWS-FLI1 expression: high (no doxycycline)
[18] = 8.3 µM, library screen: screen3, EWS-FLI1 expression: low (doxycycline-induced shRNA knockdown)
[19] = 25 µM, library screen: screen3, EWS-FLI1 expression: high (no doxycycline)
[20] = 25 µM, library screen: screen3, EWS-FLI1 expression: low (doxycycline-induced shRNA knockdown)

Measured: cell viability (log2)

CCCCCCCCCCCCCCCC[n+]1ccccc1
active: [3] -1.66 | [4] -2.21
inactive: [1] 0.0178 | [2] -0.00413

CC(Cc1ccc(OCC(=O)O)cc1)NCC(O)c1cccc(Cl)c1 (stereo not given)
inactive: [5] 0.122 | [6] 0.143 | [7] 0.229 | [8] 0.136

C[C@@H]1O[C@@H](O[C@H]2CC[C@]3(C=O)[C@H]4CC[C@]5(C)[C@@H](C6=CC(=O)OC6)CC[C@]5(O)[C@@H]4CC[C@]3(O)C2)[C@H](O)[C@H](O)[C@H]1O
inactive: [1] 0.0221 | [2] 0.0427
active: [3] -3.36 | [4] -3.89

C[N+]1(C)CCc2cc3c(cc2[C@H]1[C@@H]1OC(=O)c2c1ccc1c2OCO1)OCO3
inactive: [5] 0.123 | [6] 0.0886 | [7] 0.123 | [8] 0.104

COC[C@]12CN(C=O)[C@H]3C4[C@H](OC)[C@H]1C3([C@@H](OC)C[C@H]2O)[C@@H]1C[C@@]2(O)[C@H](OC(=O)c3ccccc3)[C@@H]1[C@]4(OC(C)=O)[C@@H](O)[C@@H]2OC
inactive: [1] 0.0391 | [2] 0.0831 | [3] 0.0466 | [4] 0.114

CN1C2CCC1CC(OC(=O)c1cc(Cl)cc(Cl)c1)C2 (stereo not given)
inactive: [5] 0.173 | [6] 0.0634 | [7] 0.093 | [8] -0.00531

COc1cc(OC)c2c(c1)OC(c1ccc(OC)c(OC)c1)C(O)C2 (stereo not given)
inactive: [1] 0.123 | [2] 0.00653 | [3] 0.0915 | [4] 0.0594

O.O=C1OC2(c3cc(Br)c([O-])cc3Oc3c2cc(Br)c([O-])[c]3[Hg])c2ccccc21.[Na+].[Na+] (stereo not given)
inactive: [1] 0.113 | [2] 0.0666 | [3] 0.139 | [4] 0.132

C=CCN1CCc2cccc3c2[C@H]1Cc1ccc(O)c(O)c1-3
inactive: [5] 0.199 | [6] 0.00481 | [7] 0.133 | [8] 0.0436

C#CCOC(=O)C1=CCCN(C)C1
inactive: [5] 0.0844 | [6] 0.129 | [7] 0.0951 | [8] 0.11

CO[C@H]1C[C@H](O[C@H]2CCC3(C=O)C4CCC5(C)C(C6=CC(=O)OC6)CCC5(O)C4CC[C@]3(O)C2)O[C@H](C)[C@H]1O (stereo not given in full)
active: [1] -0.95 | [2] -1.15 | [3] -3.9 | [4] -3.2

COC1C[C@H](O[C@H]2CC[C@]3(C)C4CC[C@]5(C)[C@@H](C6=CC(=O)OC6)CC[C@]5(O)C4CC[C@]3(O)C2)OC(C)[C@H]1O (stereo not given in full)
active: [1] -0.209 | [2] -0.262 | [3] -3.79 | [4] -2.17

C[C@@H]1CC[C@H]2[C@@H](C)C(=O)O[C@@H]3OC4(C)CC[C@@H]1[C@]32OO4
inactive: [1] 0.0266 | [2] 0.0821 | [3] 0.0419 | [4] -0.14

CN[C@@H](Cc1c[nH]c2ccccc12)C(=O)O
inactive: [1] 0.064 | [2] 0.0774 | [3] 0.156 | [4] 0.0411

C/C=C(/C)C(=O)O[C@H]1CC[C@@]2(C)[C@@H]3CC[C@H]4[C@]5(O)C[C@H](O)[C@@]6(O)[C@@H](CN7C[C@@H](C)CC[C@H]7[C@@]6(C)O)[C@]5(O)C[C@@]42O[C@]13O
inactive: [1] 0.0954 | [2] 0.0385 | [3] 0.186 | [4] -0.0784

CNc1ccc2oc(C[C@@H]3OC4(CC[C@@H]3C)O[C@H](C(C)C(=O)c3ccc[nH]3)[C@H](C)C[C@H]4C)nc2c1C(=O)O (stereo not given in full)
active: [5] -0.082 | [7] -0.175
inactive: [1] 0.111 | [2] 0.0323 | [6] 0.0959 | [3] -0.0263 | [4] -1.11 | [8] 0.1

C/C=C/c1ccc2c(c1)OCO2
inactive: [1] 0.0443 | [2] -0.0135 | [3] 0.1 | [4] 0.0835

CN[C@@H]1C[C@@H](c2ccc(Cl)c(Cl)c2)c2ccccc21
inactive: [5] 0.0875 | [6] 0.13 | [7] 0.173 | [8] 0.199

C=CCN1C[C@@H](C)N([C@H](c2ccc(C(=O)N(CC)CC)cc2)c2cccc(OC)c2)C[C@@H]1C
inactive: [5] 0.0848 | [6] 0.0464 | [7] 0.222 | [8] 0.00445

CC1O[C@H](O[C@H]2C[C@@H](O)[C@]3(CO)C4C(O)C[C@]5(C)C(C6COC(=O)C6)CC[C@]5(O)C4CC[C@]3(O)C2)C(O)C(O)[C@H]1O (stereo not given in full)
inactive: [5] 0.151 | [6] 0.0734 | [7] 0.15 | [8] 0.134

CC(=O)Oc1ccc(C=Cc2cc(OC(C)=O)cc(OC(C)=O)c2)cc1
inactive: [1] 0.101 | [2] 0.0764 | [3] 0.00309 | [4] 0.228

O=c1cccc2n1C[C@@H]1CNC[C@H]2C1
inactive: [1] 0.0148 | [2] -0.00559 | [3] 0.016 | [4] 0.0651

CC(C)[C@H]1CN[C@H](C(=O)O)[C@H]1CC(=O)O
inactive: [5] 0.0705 | [6] 0.0959 | [7] 0.0874 | [8] 0.0543

C[C@@H]1O[C@@H](O[C@H]2C[C@@H](O)[C@]3(CO)[C@H]4[C@H](O)C[C@]5(C)[C@@H](C6=CC(=O)OC6)CC[C@]5(O)[C@@H]4CC[C@]3(O)C2)[C@H](O)[C@H](O)[C@H]1O
active: [1] -2.32 | [2] -1.95 | [5] -0.747 | [6] -0.523 | [3] -3.06 | [4] -3.54 | [7] -4.02 | [8] -3.81

CN1C2CCC1CC(OC(=O)C(CO)c1ccccc1)C2 (stereo not given)
inactive: [5] 0.252 | [6] 0.166 | [7] 0.123 | [8] 0.223

C[C@]12CC[C@H]3[C@@H](CCC4=CC(=O)CC[C@@]43C)[C@@H]1CC[C@@H]2OC(=O)CCC1CCCC1
inactive: [9] -0.000785 | [10] 0.011 | [11] 0.0351 | [12] 0.0268 | [13] 0.0442 | [14] 0.0219 | [15] 0.0558 | [16] 0.00975 | [17] 0.0577 | [18] 0.0516 | [19] 0.0518 | [20] 0.0747

CC(N)Cc1ccc(O)cc1 (stereo not given)
inactive: [1] 0.0594 | [2] 0.0957 | [3] 0.092 | [4] 0.0198

COC[C@H]1OC(=O)c2coc3c2[C@@]1(C)C1=C(C3=O)[C@@H]2CCC(=O)[C@@]2(C)C[C@H]1OC(C)=O
inactive: 0.025 µM, library screen: screen1, EWS-FLI1 expression: high (no doxycycline) 0.254 | 0.025 µM, library screen: screen1, EWS-FLI1 expression: low (doxycycline-induced shRNA knockdown) 0.0235 | [1] 0.137 | [2] -0.0412 | [5] 0.179 | [6] 0.0105 | [4] -0.0837 | [7] -0.0237 | [8] 0.0148
active: [3] -0.356 | 25 µM, library screen: screen1, EWS-FLI1 expression: high (no doxycycline) -0.711 | 25 µM, library screen: screen1, EWS-FLI1 expression: low (doxycycline-induced shRNA knockdown) -0.309

CCCN1CCC[C@@H](c2cccc(C#N)c2)C1
inactive: [5] 0.21 | [6] 0.0529 | [7] 0.222 | [8] 0.141

CC1(C)C2C[C@@H](O)[C@]3(C)C(CC[C@@]4(C)[C@H](c5ccoc5)CC5OC543)[C@@]2(C)[C@@H](O)C[C@H]1O (stereo not given in full)
inactive: [1] 0.0938 | [2] 0.113 | [3] 0.107 | [4] 0.116

CCCN(CCC)c1c([N+](=O)[O-])cc(C(F)(F)F)cc1[N+](=O)[O-]
inactive: [1] -0.0384 | [2] 0.0507 | [3] 0.104 | [4] 0.107

CCOC(=O)NC1=C(N2CC2)C(=O)C(NC(=O)OCC)=C(N2CC2)C1=O
inactive: 0.025 µM, library screen: screen2, EWS-FLI1 expression: high (no doxycycline) -0.0137 | 0.025 µM, library screen: screen2, EWS-FLI1 expression: low (doxycycline-induced shRNA knockdown) -0.0126 | [1] 0.102 | [2] 0.0213 | [5] 0.153 | [6] -0.00616 | [3] 0.0672 | [4] 0.107 | [7] -0.0475 | [8] 0.0995
active: 25 µM, library screen: screen2, EWS-FLI1 expression: high (no doxycycline) -3.5 | 25 µM, library screen: screen2, EWS-FLI1 expression: low (doxycycline-induced shRNA knockdown) -0.288

CCC(C)[C@H]1O[C@]2(C=C[C@@H]1C)C[C@@H]1C[C@@H](C/C=C(\C)[C@@H](O[C@H]3C[C@H](OC)[C@@H](O[C@H]4C[C@H](OC)[C@@H](O)[C@H](C)O4)[C@H](C)O3)[C@@H](C)/C=C/C=C3\CO[C@@H]4[C@H](O)C(C)=C[C@@H](C(=O)O1)[C@]34O)O2.CO[C@H]1C[C@H](O[C@H]2[C@H](C)O[C@@H](O[C@@H]3/C(C)=C/C[C@@H]4C[C@@H](C[C@]5(C=C[C@H](C)[C@@H](C(C)C)O5)O4)OC(=O)[C@@H]4C=C(C)[C@@H](O)[C@H]5OC/C(=C\C=C\[C@@H]3C)[C@]54O)C[C@@H]2OC)O[C@@H](C)[C@@H]1O (stereo not given in full)
inactive: [1] 0.0422 | [2] 0.0818 | [3] 0.0639 | [4] 0.0892

Cn1cc(C2=C(c3cn(C4CCN(Cc5ccccn5)CC4)c4ccccc34)C(=O)NC2=O)c2ccccc21
inactive: [9] -0.105 | [10] -0.0101 | [11] -0.0168 | [12] 0.054 | [13] -0.0718 | [14] 0.0485 | [15] -0.024 | [16] -0.0681 | [17] 0.0419 | [18] 0.0589 | [19] -0.03 | [20] 0.0493

C=CCN1CCC23c4c5ccc(O)c4O[C@@H]2/C(=N/NC(=O)c2ccccc2)CCC3(O)[C@H]1C5 (stereo not given in full)
inactive: [5] 0.0804 | [6] 0.0684 | [7] 0.0878 | [8] 0.0887
